Laboratory results from PubChem BioAssay.
Calls of active or inactive are those of the source.

Tests used:
[1] = anti-His antibody binders, primary screen, artefact control for SMM control protein annotation, biochemical, small-molecule microarray, 635 nm fluorescence (AID 1128); conditions: anti-His Alexa647 antibody binding, higher = more signal;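 further: score merges feature fluorescence with signal-to-noise for each printed compound spot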
[2] = system: Human papillomavirus type 1a E7 protein (residues 1-88); experiment: HPV1a E7 small-molecule binders, primary screen, biochemical, small-molecule microarray, residues 1-88, 635 nm (AID 1129); conditions: small-molecule microarray binding, fluorescence 635 nm; higher = more signal
[3] = target: Focal adhesion kinase 1 (Homo sapiens) (UniProt Q05397); experiment: small-molecule microarray binders of FAK, primary screen, biochemical, 635/667 nm fluorescence, BSA, DTT (AID 1130); conditions: PTK2 binding, 635 nm fluorescence, higher = more signal;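 further: composite of spot emission at 667 nm and signal to noise over triplicate slides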
[4] = system: Fibrinogen (Alexa647-labelled); experiment: fibrinogen binders on compound microarrays, profiling panel, artefact control for SMM control-protein annotation, biochemical, small-molecule microarray, 635/667 nm fluorescence (AID 1131); conditions: fibrinogen-A647 binding fluorescence, higher = more signal;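 further: z-score merges 667 nm fluorescence with per-spot signal-to-noise over triplicate slides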
[5] = target: Follistatin (Homo sapiens) (UniProt P19883); experiment: follistatin binders on small-molecule microarrays, primary screen, biochemical, small-molecule microarray, 635/667 nm fluorescence (AID 1132); conditions: FST binding, 635 nm fluorescence, higher = more signal
[6] = target: Fibroblast growth factor 2 (Homo sapiens) (UniProt P09038); experiment: FGF2 binders on small-molecule microarrays, primary screen, biochemical, small-molecule microarray, 635/667 nm fluorescence (AID 1133); conditions: small-molecule microarray binding, FGF2, fluorescence 635/667; higher = more signal
[7] = mitochondrial membrane potential change in A549 cells, profiling panel, cell-based, JC-1 fluorescence, basal, 24 h, 100 nL (AID 1138); conditions: higher = more signal;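 further: A549 lung adenocarcinoma cells under basal conditions with no added stimulus; test concentration not given here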
[8] = system: Lefty1; experiment: Lefty1 binders on small-molecule microarrays, primary screen, biochemical, small-molecule microarray, 635/667 nm fluorescence (AID 1139); conditions: small-molecule microarray binding, fluorescence 635/667; higher = more signal
[9] = system: wheat germ agglutinin (Triticum aestivum), Alexa647-labelled; experiment: wheat germ agglutinin binders on compound microarrays, profiling panel, artefact control for SMM control-protein annotation, biochemical, small-molecule microarray, 635/667 nm fluorescence (AID 1140); conditions: WGA-A647 binding, 635 nm fluorescence, higher = more signal;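 further: score merges 667 nm feature emission with signal to noise over triplicate slides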
[10] = target: Luciferin 4-monooxygenase (Photinus pyralis) (UniProt P08659); experiment: firefly luciferase enzyme inhibitors, primary screen, biochemical, luminescence, purified enzyme, 2006 set (AID 1141); conditions: SteadyGlo luminescence, 30 min, higher = more signal, called active from +8 up or from −8 down;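 further: cell-free assay with purified firefly luciferase at 100 ng per well in PBS; test concentration not given here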
Luciferin 4-monooxygenase (Photinus pyralis), sequence (P08659 whole entry, looked up): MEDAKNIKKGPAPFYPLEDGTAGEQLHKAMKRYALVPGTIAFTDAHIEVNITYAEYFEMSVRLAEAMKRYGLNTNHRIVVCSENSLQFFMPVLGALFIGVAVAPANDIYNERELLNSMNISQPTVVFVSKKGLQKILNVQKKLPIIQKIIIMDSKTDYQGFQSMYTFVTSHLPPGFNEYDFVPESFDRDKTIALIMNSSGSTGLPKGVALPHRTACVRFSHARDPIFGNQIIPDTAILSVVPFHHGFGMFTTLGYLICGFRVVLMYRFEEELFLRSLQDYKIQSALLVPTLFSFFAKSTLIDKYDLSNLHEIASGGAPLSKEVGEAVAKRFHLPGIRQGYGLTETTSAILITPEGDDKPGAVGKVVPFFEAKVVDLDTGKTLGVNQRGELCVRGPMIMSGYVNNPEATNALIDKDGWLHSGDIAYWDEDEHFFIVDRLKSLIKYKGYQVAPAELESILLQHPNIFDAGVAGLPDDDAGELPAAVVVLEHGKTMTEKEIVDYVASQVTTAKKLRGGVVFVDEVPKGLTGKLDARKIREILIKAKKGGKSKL

Focal adhesion kinase 1 (Homo sapiens), sequence (Q05397 whole entry, looked up): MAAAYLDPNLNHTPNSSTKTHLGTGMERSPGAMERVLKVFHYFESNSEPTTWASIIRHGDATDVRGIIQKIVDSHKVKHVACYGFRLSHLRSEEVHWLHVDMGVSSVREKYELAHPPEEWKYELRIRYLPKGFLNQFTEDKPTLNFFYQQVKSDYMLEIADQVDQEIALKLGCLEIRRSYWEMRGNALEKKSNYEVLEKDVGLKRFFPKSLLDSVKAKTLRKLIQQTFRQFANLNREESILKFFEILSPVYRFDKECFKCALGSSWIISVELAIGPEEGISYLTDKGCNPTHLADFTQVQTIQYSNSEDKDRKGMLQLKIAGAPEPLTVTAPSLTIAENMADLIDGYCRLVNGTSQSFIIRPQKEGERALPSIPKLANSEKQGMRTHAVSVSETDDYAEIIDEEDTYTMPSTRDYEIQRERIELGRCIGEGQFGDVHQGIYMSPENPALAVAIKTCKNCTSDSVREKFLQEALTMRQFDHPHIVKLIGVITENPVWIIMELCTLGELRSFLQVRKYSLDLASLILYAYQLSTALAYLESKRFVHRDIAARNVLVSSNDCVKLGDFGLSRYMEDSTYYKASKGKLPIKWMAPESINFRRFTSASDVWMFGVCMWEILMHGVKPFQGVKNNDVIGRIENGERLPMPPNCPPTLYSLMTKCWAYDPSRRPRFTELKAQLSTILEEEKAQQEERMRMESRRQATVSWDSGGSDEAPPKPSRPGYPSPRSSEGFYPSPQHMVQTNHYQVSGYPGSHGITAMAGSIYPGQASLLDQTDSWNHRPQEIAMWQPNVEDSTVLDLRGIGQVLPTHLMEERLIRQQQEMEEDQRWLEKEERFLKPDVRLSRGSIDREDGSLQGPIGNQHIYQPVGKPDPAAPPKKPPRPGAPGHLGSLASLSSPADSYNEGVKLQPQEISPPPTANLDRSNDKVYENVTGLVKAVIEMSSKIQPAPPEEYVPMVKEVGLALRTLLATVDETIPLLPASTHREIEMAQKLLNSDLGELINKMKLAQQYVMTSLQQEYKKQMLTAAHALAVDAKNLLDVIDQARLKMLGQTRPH
Follistatin (Homo sapiens), sequence (P19883 whole entry, looked up): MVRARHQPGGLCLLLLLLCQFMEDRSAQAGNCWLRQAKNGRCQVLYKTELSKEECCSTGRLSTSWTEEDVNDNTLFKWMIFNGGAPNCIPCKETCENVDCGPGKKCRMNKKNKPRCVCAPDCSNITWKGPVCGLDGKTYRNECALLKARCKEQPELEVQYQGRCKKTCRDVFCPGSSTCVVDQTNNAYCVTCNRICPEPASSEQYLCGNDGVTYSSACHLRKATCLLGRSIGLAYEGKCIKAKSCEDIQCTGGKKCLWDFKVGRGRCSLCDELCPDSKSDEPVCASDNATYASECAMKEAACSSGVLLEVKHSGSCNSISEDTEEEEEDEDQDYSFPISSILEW
Fibroblast growth factor 2 (Homo sapiens), sequence (P09038 whole entry, looked up): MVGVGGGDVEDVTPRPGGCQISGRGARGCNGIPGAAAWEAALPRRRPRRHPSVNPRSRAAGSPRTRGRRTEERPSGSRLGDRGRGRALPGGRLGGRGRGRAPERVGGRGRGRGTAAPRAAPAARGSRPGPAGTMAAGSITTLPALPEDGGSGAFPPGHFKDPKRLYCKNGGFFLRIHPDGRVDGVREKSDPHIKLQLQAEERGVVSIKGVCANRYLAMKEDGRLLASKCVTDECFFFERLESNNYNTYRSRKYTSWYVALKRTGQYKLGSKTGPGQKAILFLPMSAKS

Row | SMILES | composite z-score [1] | composite z-score [2] | composite z-score [3] | composite z-score [4] | composite z-score [5] | composite z-score [6] | z-score [7] | composite z-score [8] | composite z-score [9] | z-score [10]
1 | O=C1C2C=CC(C(O)c3cccc(O)c3)N(Nc3ccccc3)C2C(=O)N1c1ccccc1 (stereo not given) | 0.811 | 0.452 | 0.0964 | 0.881 | 0.323 | -0.202 | -0.319 | -0.199 | 0.0207 | 0.509 (inactive)
2 | COc1ccc([Si](C)(C)[C@H]2[C@H](CC(=O)N3CCC[C@H]3CO)O[C@@]3(C(=O)N(Cc4ccc(N5CCC5=O)cc4)c4ccccc43)[C@@H]2C)cc1 | 1.54 | 1.19 | 0.559 | 0.898 | 1.35 | 1.73 | 1.51 | 1.56 | 0.211 | -0.509 (inactive)
3 | C=C(C)[C@@H]1CC=C(C(O)C2C=CC3C(=O)N(c4ccccc4)C(=O)C3N2Nc2ccc(C#N)cc2)CC1 (stereo not given in full) | 0.526 | 1.26 | 0.423 | 0.999 | 1.25 | 0.13 | -0.517 | 0.0839 | 1.32 | -0.251 (inactive)
4 | C=CCNC(=O)[C@@H]1[C@H]2C(=O)O[C@H](c3ccccc3)[C@H](c3ccccc3)N2[C@H](c2ccc(O)cc2)[C@@]12C(=O)N(C(=O)OCCOC)c1ccc(C#CCCO)cc12 | 1.45 | 0.779 | 0.863 | 0.389 | 1.19 | 1.25 | 0.703 | 0.531 | 0.862 | -0.52 (inactive)
5 | NCCCCCNC(=O)[C@H]1C[C@H]2C(=O)N[C@@H](Cc3ccccc3)C(=O)N2[C@H]1c1ccc(O)cc1 | 1.61 | 0.756 | -0.506 | 0.94 | 1.4 | 0.169 | -0.421 | 0.765 | 0.81 | -1.35 (inactive)
6 | [N-]=[N+]=Nc1ccccc1C[C@]1(C(=O)O)N=C(c2ccc(OCCCO)cc2)O[C@H]1c1ccccc1 | 0.133 | 0.612 | -0.0641 | 0.282 | 0.968 | -0.619 | 0.12 | -0.605 | 0.801 | -3.91 (inactive)
7 | CO[C@H]1O[C@H](CO)[C@@H](OC(=O)CCc2ccccc2)[C@H](OC(=O)c2cc3ccccc3[nH]2)[C@H]1OC(=O)c1cc2ccccc2[nH]1 | 1.37 | 1.01 | 0.332 | 0.824 | 1.26 | 1.31 | -0.201 | 0.845 | 0.726 | -0.105 (inactive)
8 | NC(=O)N1C(=O)C2C(C1=O)C1C=C(CCCO)C2C(C2CC2)N1Cc1cccc(OC(F)(F)F)c1 (stereo not given) | 0.589 | 0.469 | -0.0719 | 0.948 | 0.173 | -0.314 | 0.541 | 0.341 | 0.94 | -1.4 (inactive)
